Test results published in PubChem BioAssay AID2599 (Sanford-Burnham Center for Chemical Genomics, 2010).
Hit rate of the full screen: of about 330,000 compounds, about 5,800 (1.8%) were called active. This is one part of a sample in which actives are shown more often than they occur. Values without a mark were called inactive.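 The calls were made as follows: active = inhibition above about 50% at the single tested dose (limit read from the data); inactive = the rest.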

Biological target: Sentrin-specific protease 6 (Homo sapiens) (UniProt Q9GZR1)
Sequence (Q9GZR1 628-1112 limits assumed): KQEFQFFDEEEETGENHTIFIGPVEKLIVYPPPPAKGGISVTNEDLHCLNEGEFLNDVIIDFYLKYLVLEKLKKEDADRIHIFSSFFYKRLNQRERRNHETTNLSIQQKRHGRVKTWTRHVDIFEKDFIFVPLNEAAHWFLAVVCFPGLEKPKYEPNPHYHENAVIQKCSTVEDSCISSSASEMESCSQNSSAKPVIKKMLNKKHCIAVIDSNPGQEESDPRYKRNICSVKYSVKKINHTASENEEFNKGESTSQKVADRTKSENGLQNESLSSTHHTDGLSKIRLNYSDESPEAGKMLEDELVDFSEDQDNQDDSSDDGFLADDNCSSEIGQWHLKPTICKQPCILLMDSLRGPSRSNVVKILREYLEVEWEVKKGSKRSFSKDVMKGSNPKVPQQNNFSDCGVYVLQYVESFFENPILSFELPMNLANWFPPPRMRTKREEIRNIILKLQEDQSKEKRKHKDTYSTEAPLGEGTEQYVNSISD
Assay: SENP6 protease inhibitors, primary screen, biochemical, luminescence, uHTS (AID 2599);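 also: plate controls were DMSO wells with enzyme for no effect and DMSO wells lacking enzyme for full effect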
Conditions: Recombinant SENP6 catalytic domain, aminoluciferin luminescence; at 10 µM; stronger effect = higher value

Structure (SMILES)	inhibition
C/C(=N\NC(=O)CSc1nc2ccccc2c(=O)n1-c1ccccc1C)c1cccs1	6.68%
CCOC(=O)C(NC(C)=O)C(=O)Nc1ccc(OC)cc1 (stereo not drawn)	4.26%
CC(C)n1cnc2c(NCc3ccccc3)cc(OCC3CCN(C)CC3)cc21	77.9% (active)
COc1ccc(C(=O)Nc2ccc3nc(N4CCCCC4)cc(C)c3c2)cc1OC	-7.43%
Cc1nonc1NC(=O)c1oc2ccccc2c1C	2.56%
CCCn1nnnc1NCc1ccc(CC)cc1	-6.18%
CCCCCCC12CCC(C(=O)O)(CC1)CC2	-27.4%
CN(CC(=O)Nc1ccc(Cl)cc1)C(=O)CNC(=O)c1ccc2ccccc2c1	64.9% (active)
Cc1oc2cc(Br)c(O)c(Br)c2c1C(=O)c1ccccc1	-11.8%
N#Cc1cc([N+](=O)[O-])ccc1Oc1cccc(/C=N/NC(=O)c2ccc(Cl)cc2)c1	-30.8%
Cc1ccn(-c2cccc(-n3ccc(C)n3)n2)n1	-0.107%
Cc1ccc(CN2CC(C(=O)NNC(=O)Cn3ccc(C(F)(F)F)n3)CC2=O)cc1 (stereo not drawn)	-0.795%
c1ccc(C2CCC(N3CCC(N4CCCCC4)CC3)CC2)cc1 (stereo not drawn)	-12.6%
CC(OC(=O)CNS(=O)(=O)/C=C/c1ccccc1)C(=O)Nc1ccc(S(=O)(=O)N2CCCC2)cc1 (stereo not drawn)	1.69%
Cc1ccc(C(=O)N/C(=C/c2cccnc2)C(=O)O)cc1	-4.97%
O=C1CCC(=O)N(c2ccccc2)N1	-18.9%
O=C(COc1ccc2oc3c(c2c1)CCCC3)Nc1ccccn1	56.4% (active)
O=C(Cc1ccccc1)Nc1c(Cl)ccc2nsnc12	-21.2%
c1c2c(cc3sc(N4CCCCC4)nc13)OCCO2	7.27%
O=C(Nc1cc2ccccc2oc1=O)C1CCCCC1	62.5% (active)
C=CCC(C(=O)c1ccccc1)[N+](C)(C)CC=C (stereo not drawn)	-7.76%

Structure (SMILES)	inhibition
CC1CCN(C(=O)c2ccc(CSc3ccc(Cl)cc3)cc2)CC1	15.6%
Cc1ccnc(N2C(=O)c3ccc([N+](=O)[O-])cc3C2=O)c1	-9.97%
Cc1ccc(S(=O)(=O)Nc2nc3ccccc3nc2N2CCc3ccccc3C2)cc1	72.3% (active)
O=C(COc1ccc(Cl)cc1)NCc1nnc(SCC(=O)NCC2CCCO2)o1 (stereo not drawn)	-1.58%
O=c1/c(=C/c2ccc(CNS(=O)(=O)c3ccccc3)o2)sc2n1CCN=2	3.24%
Brc1ccc(-c2nnc(-c3ccccc3)o2)o1	67.5% (active)
OCC[C@H]1C[C@H](O)[C@@H](O)[C@]2(CCCCO2)O1	-7.27%
CCN(CC)c1ccc(C(=O)N/N=C/c2ccc(N3CCOCC3)cc2)cc1	-7.9%
COc1ccc(CNC(=O)C(c2ccc(O)cc2)N(Cc2ccco2)C(=O)c2snc(C(N)=O)c2N)cc1 (stereo not drawn)	-5.39%
COc1ccc(NS(=O)(=O)c2cc(C(=O)Nc3ccccc3C(=O)O)ccc2C)cc1	-2.27%
Cc1cccc(N=Nc2c(C)[nH]n(-c3ccccc3)c2=O)c1	-17.2%
COc1ccccc1-c1nnc(NC(=O)c2ccc3ncsc3c2)o1	-1.73%
COc1ccc([N+](=O)[O-])cc1NC(=O)CCc1ccccc1	-1.66%
CC(NC(=S)Nc1ccc(S(N)(=O)=O)cc1)c1ccc2c(c1)OCO2 (stereo not drawn)	7%
O=C(CN1CCCSc2ccccc21)N1CCN(S(=O)(=O)c2cccc(F)c2)CC1	-22.3%
O=C(O)c1ccc2c3c(cccc13)C(=O)N(OS(=O)(=O)c1ccccc1)C2=O	60.3% (active)
CC(C)C(NC(=O)c1cccc(S(=O)(=O)N2CCOCC2)c1)C(=O)NCCc1ccccn1 (stereo not drawn)	0.86%
COc1ccc(C(=O)COC(=O)c2ccc([N+](=O)[O-])s2)cc1OC	38.4%
COc1cccc(/C=C/c2ccc3ccccc3n2)c1OC(C)=O	14.1%
O=C(/C=C/c1ccco1)NC(=S)Nc1ccccc1Br	6.12%
Cc1occc1C(=O)Nc1cccc(Cn2cccn2)c1	-1.37%

Structure (SMILES)	inhibition
CCCCCCc1cc2cc(-c3nnc(-c4ccccc4)o3)c(=O)oc2cc1O	-12.7%
Oc1c(C=Nc2cccc3nsnc23)ccc2ccccc12	94.6% (active)
Cc1ccc(Cn2ccc(NC(=O)C3C4CCC(C4)C3C(=O)O)n2)cc1 (stereo not drawn)	13.1%
O=c1ccc(S(=O)(=O)N2CCCC2)cn1Cc1nc(-c2ccccc2)no1	-10.4%
Cc1ccccc1Nc1nc(-c2cccnc2)cs1	47.4%
CN1C(=O)/C(=N/OC(=O)c2ccccc2Br)c2ccccc21	20.2%
CC(C)CN(Cc1c(O)ccc2c(=O)c(-c3ccccc3)coc12)CC(C)C	-12.1%
CS(=O)(=O)N(CC(=O)NC1CCCC1)Cc1ccc(F)cc1	-6.07%
CC1CCC(CN2CCN=C2N(C)C)CC1 (stereo not drawn)	-19.7%
CCOC(=O)C(C)n1nc(-c2ccccc2)c2ccccc2c1=O (stereo not drawn)	16.8%
O=C(Cc1ccsc1)N1CCN(S(=O)(=O)c2cc(C(F)(F)F)cc(C(F)(F)F)c2)CC1	-12.7%
Cc1ccc(C(=O)NNC2=Nc3cc([N+](=O)[O-])ccc3OC2)cc1	-18.4%
CCOC(=O)C1CCN(C(=O)CN2C(=O)c3cccnc3Oc3ccc(C)cc32)CC1	-14.4%
COc1cc(SC)ccc1C(=O)Nc1cc(C)ccn1	62.6% (active)
CCOc1cc(CNCc2ccccn2)ccc1OCC(=O)NC(C)(C)C	4.74%
COc1ccc(-c2sc3ccccc3c2-c2ccc(OCCN3CCOCC3)cc2)cc1	-11.4%
CCOc1ccc(C(=O)Nc2cccc(SC)c2)cc1	91.4% (active)
COc1ccc2[nH]c(C(=O)Nc3ccccc3Cl)cc2c1	-36%
COc1ccc(-c2nc(-c3ccccc3)no2)c(OC)c1	97.7% (active)
Cc1ccccc1C(=O)N1CCN(c2ccc(NC(=O)c3cccs3)cc2)CC1	-5.79%
Cc1c(Cl)cccc1NC(=O)NCCCN1CCCC1=O	2.62%
